MLL CXXC-DNA inh: inhibitors of human MLL CXXC domain-DNA interaction | Q03164 | MLL-CXXC / FITC-HOXA9 DNA fluorescence polarization | Potency, µM (doses to about 115 µM), inactives show at the highest dose activity change, negative = inhibition, actives largely listed as inhibitors | actives 0.037% (n = 290,000); active = well fitted inhibition curve with a large enough effect in the polarisation, with a control signal flat, not every such curve was filed as active; inconclusive = small, poorly fitted or top-dose-only effect, or effect the other way, or a change in a side signal; inactive = no such curve, though single readings can be large or run the other way; the % refers to the polarisation; also: potency is read from the fitted curve at half-maximal effect
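Steps: dispense CXXC domain solution (7 uM) → pin compounds or unlabeled HOX-A9 DNA control → 5 min ambient → add FLSN-HOX-A9 solution (50 nM) → spin → 30 min ambient → fluorescence polarization. Tris pH 7.5/NaCl/DTT/BSA buffer.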
Menin MLL FP TR: menin-MLL binding inhibition, Texas Red mutant peptide. Menin + Texas Red MLL mutant peptide, fluorescence polarization. Potency, µM (series often up to 61.6 µM), for inactives: at the highest dose FP activity change, negative = inhibition, actives largely listed as inhibitors. actives 0.23% (n = 270,000). AID 1768; active = well fitted inhibition curve with a large enough effect in the polarisation, with a control signal flat, not every such curve was filed as active; inconclusive = small, poorly fitted or top-dose-only effect, or effect the other way, or a change in a side signal; inactive = no such curve, though single readings can be large or run the other way; the % refers to the polarisation; also: potency is read from the fitted curve at half-maximal effect; % of control where 0% means no effect
Menin MLL FP FL: menin-MLL binding inhibition, fluorescein peptide; Fluorescence polarization, fluorescein-MLL peptide displacement from menin; FP activity change, % at 61.4 µM; 290,000 tested, under 10 active; active = well fitted curve in the direction sought with a large enough effect in the polarisation, not every such curve was filed as active; inconclusive = small, poorly fitted or top-dose-only effect, or effect the other way, or a change in a side signal; inactive = no such curve, though single readings can be large or run the other way; the % refers to the polarisation; also: % of control where 0% means no effect
Lamin A splicing: changes lamin A minigene splicing in HeLa cells | actives 0.01% (n = 200,000) | AID 1487 | HeLa LMNA splicing GFP/RFP minigene ratio, 48 h | Potency, µM (doses to about 46.1 µM), for inactives: at the top dose ratio change, negative = inhibition, usual class: inhibitors; active = well fitted inhibition curve with a large enough effect in the signal ratio, with a control signal flat, not every such curve was filed as active; inconclusive = small, poorly fitted or top-dose-only effect, or effect the other way, or a change in a side signal; the % refers to the signal ratio; also: potency is read from the fitted curve at half-maximal effect; % is scaled to controls: 0 for no effect and ±100 for the full control effect
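S3 HeLa cells stably expressing lamin A-EGFP splicing minigene plus DsRed2, 600 cells/well, 48 h compound exposure at 37C. Laser-scanning cytometry; analysed as GFP (500-530 nm)/RFP (575-640 nm) total intensity ratio; 0.5% DMSO vehicle.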
CBFb RUNX1 block: blocks binding between human CBF-beta and RUNX1; Q01196+Q13951; Potency, µM (doses to about 59.8 µM), for the others: at the highest dose activity, negative = inhibition, hits mostly inhibitors; 230,000 tested, under 10 active; AlphaScreen CBFb-His/RUNX1-biotin binding, biochemical; active = well fitted curve in the direction sought with a large enough effect; inconclusive = small, poorly fitted or top-dose-only effect, or effect the other way, or another doubt; inactive = no such curve, though single readings can be large or run the other way; also: % of control where 0% means no effect
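Compounds were screened at multiple concentrations against a preformed CBF-beta(His)/RUNX1(biotin) complex (30 nM of each) for 15 min at room temperature, followed by 90 min with nickel and streptavidin beads and AlphaScreen reading.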
Numbers without * were called inactive; [ ] = dose if it differs, or a comment. The full list was thinned out, with hits kept by preference.

COc1cc(C2C(C#N)=C(N)Oc3c2ccc2ccccc32)ccc1OCC(=O)Nc1ccccc1C (configuration not stated) was read as MLL CXXC-DNA inh 26%, Menin MLL FP TR 25µM*, Menin MLL FP FL 4, Lamin A splicing inconclusive and CBFb RUNX1 block -7%.
For COC(=O)c1c(-n2c(C)cc(C=O)c2C)sc2c1CCCC2 the results were MLL CXXC-DNA inh 24%, Menin MLL FP TR 28µM*, Menin MLL FP FL 3, Lamin A splicing 7% and CBFb RUNX1 block -18%.
For COc1cccc(O)c1O the results were Menin MLL FP TR 5%, Menin MLL FP FL 1 and Lamin A splicing inconclusive.
Screening CN(C)C(=O)Nc1ccc(Oc2ccc(Cl)cc2)cc1 returned Menin MLL FP TR 4%, Menin MLL FP FL -2 and CBFb RUNX1 block 18%.
For CC(=O)Nc1ccc(S(=O)(=O)Oc2ccc(/C=C3\SC(N)=NC3=O)cc2)cc1 the results were MLL CXXC-DNA inh 2%, Menin MLL FP TR 14µM*, Menin MLL FP FL -1 and CBFb RUNX1 block -3%.
Screening CCC(C(=O)O)C1OC(C(C)C(O)C(C)C(=O)C(CC)C2OC3(C=CC(O)C4(CCC(C)(C5CCC(O)(CC)C(C)O5)O4)O3)C(C)CC2C)C(C)CC1C (configuration not stated) returned MLL CXXC-DNA inh 10%, Menin MLL FP TR -14% and Menin MLL FP FL 4.
COc1ccc(-c2nn(CC(=O)Nc3ccc(Cl)c(Cl)c3)c(=O)c3ccccc23)cc1 was read as MLL CXXC-DNA inh 17%, Menin MLL FP TR 10µM*, Menin MLL FP FL 6, Lamin A splicing 7% and CBFb RUNX1 block -3%.
`COc1ccc2nc(SCC(=O)Nc3ccc(S(=O)(=O)N4CCCC4)cc3)c(C#N)cc2c1` gave MLL CXXC-DNA inh 28%, Menin MLL FP TR 16µM*, Menin MLL FP FL 13, Lamin A splicing -28% and CBFb RUNX1 block 11%.
`COc1ccccc1-c1csc(NC(=O)c2cc(-c3cccs3)nc3ccccc23)n1` gave MLL CXXC-DNA inh 11%, Menin MLL FP TR 8.9µM*, Menin MLL FP FL 7, Lamin A splicing -11% and CBFb RUNX1 block 0%.
For Cc1ccsc1C1NC(=O)c2c(sc3c2CCN(C)C3)N1 (configuration not stated) the results were MLL CXXC-DNA inh 34%, Menin MLL FP TR -20%, Menin MLL FP FL inconclusive, Lamin A splicing 3% and CBFb RUNX1 block -7%.
For CC(C)C[C@@H](NC(=O)[C@H](Cc1ccccc1)NC(=O)c1cnccn1)B(O)O the results were MLL CXXC-DNA inh -15%, Menin MLL FP TR 8% and Menin MLL FP FL -3.
For CO/N=C\CC(=O)Nc1ccc(Cl)c(Cl)c1 the results were MLL CXXC-DNA inh -9%, Menin MLL FP TR 25µM*, Menin MLL FP FL 0, Lamin A splicing 5%[46 µM] and CBFb RUNX1 block 5%.
Cc1nc2ccc(C(=O)O)cc2c2c1CC(C)S2 (configuration not stated) was read as MLL CXXC-DNA inh 9%, Menin MLL FP TR 20µM*, Menin MLL FP FL 15, Lamin A splicing 15% and CBFb RUNX1 block -21%.
O=C(Cn1cnc2sc(-c3ccccc3)cc2c1=O)NCc1ccco1 was read as MLL CXXC-DNA inh 6%, Menin MLL FP TR 25µM*, Menin MLL FP FL 11, Lamin A splicing inconclusive and CBFb RUNX1 block inconclusive.
Screening CCCNC(=O)Cn1c(=O)/c(=C\c2ccc(-c3ccc([N+](=O)[O-])cc3)o2)s/c1=C\C(=O)C(C)(C)C returned MLL CXXC-DNA inh 1%, Menin MLL FP TR 18µM*, Menin MLL FP FL inconclusive, Lamin A splicing inconclusive and CBFb RUNX1 block -1%.
`CN(C)c1ccc(-c2nc(N(C)C)c3ccccc3n2)cc1` gave Menin MLL FP TR -8%, Menin MLL FP FL 0 and Lamin A splicing 13µM*.
`CCCCOc1ccc(-c2nnn(CC(=O)c3c[nH]c4ccccc34)n2)cc1` gave MLL CXXC-DNA inh 30%, Menin MLL FP TR 8.9µM*, Menin MLL FP FL 11, Lamin A splicing 4% and CBFb RUNX1 block 2%.
For CN[C@H](C)CCC=C(C)C the results were MLL CXXC-DNA inh -5%, Menin MLL FP TR -17% and Menin MLL FP FL 0.
For Cc1ccc(O)c(Nc2c3ccccc3nc3ccccc23)c1 the results were MLL CXXC-DNA inh 30%, Menin MLL FP TR 13µM* and Menin MLL FP FL -12.
`CCCCN(CC)c1nc(C)nc2c1c(C)c(C)n2-c1c(C)cc(C)cc1C` gave Menin MLL FP TR -11%, Menin MLL FP FL 3 and CBFb RUNX1 block 14%.
`Cc1cc(C=O)c(C)n1-c1sc2c(c1C(=O)O)CCCC2` gave MLL CXXC-DNA inh 6%, Menin MLL FP TR 0%, Menin MLL FP FL 2, Lamin A splicing -3% and CBFb RUNX1 block -13%.
Screening COC(=O)/C=C/c1cc(O)ccc1O returned CBFb RUNX1 block 4%.
`Cn1cc(/C=N/n2cnc3scc(-c4ccc(Cl)cc4)c3c2=O)c2ccccc21` gave MLL CXXC-DNA inh 6%, Menin MLL FP TR 11µM*, Menin MLL FP FL 0, Lamin A splicing inconclusive and CBFb RUNX1 block 5%.
For C#Cc1cccc(Nc2ncnc3cc(OC)c(OC)cc23)c1 the results were CBFb RUNX1 block 22%.
`CNc1nc(-c2ccc(N(C)C)cc2)nc2ccccc12` gave Menin MLL FP TR -21%, Menin MLL FP FL -5 and Lamin A splicing inconclusive.
Screening CC1=CC2=C(OC1N(C)C)c1cccc3cccc(c13)C2=O (configuration not stated) returned MLL CXXC-DNA inh -7%, Menin MLL FP TR 28µM*, Menin MLL FP FL inconclusive, Lamin A splicing -10% and CBFb RUNX1 block -23%.
`Cc1cccc2sc(NNC(=O)c3ccc(S(=O)(=O)N4CC(C)CC(C)C4)cc3)nc12` (configuration not stated) gave MLL CXXC-DNA inh -4%, Menin MLL FP TR inconclusive, Menin MLL FP FL 1, Lamin A splicing 18µM* and CBFb RUNX1 block 7%[2.36 µM].
`COc1ccc(-c2csc(NC(=O)c3cc(-c4cccs4)nc4ccccc34)n2)c(OC)c1` gave MLL CXXC-DNA inh -11%, Lamin A splicing -6% and CBFb RUNX1 block -1%.
For CCOc1ccc2nc3cc(NCc4ccc(OC)cc4)ccc3c(N)c2c1 the results were MLL CXXC-DNA inh 7%, Menin MLL FP TR 11µM* and Menin MLL FP FL inconclusive.
For O=C(O)c1cc(N=Nc2ccc([N+](=O)[O-])cc2)ccc1O the results were CBFb RUNX1 block 3%[21.7 µM].
`O=C(O)CCCNc1cc(N2CCC3(CC2)OCCO3)c2noc3c2c1C(=O)c1ccccc1-3` gave MLL CXXC-DNA inh inconclusive, Menin MLL FP TR inconclusive, Menin MLL FP FL inconclusive and Lamin A splicing 8%.
`CCC(=O)CC` gave Menin MLL FP TR 9%, Menin MLL FP FL 1 and CBFb RUNX1 block 15%.
COc1ccc2nc3c(cc2c1)Cn1c-3nc2ccccc2c1=O was read as Menin MLL FP TR -6%, Menin MLL FP FL 9 and CBFb RUNX1 block -5%.

High-throughput results from PubChem.
